Experiment [1] relates to Plasmodium falciparum Sir2 (PF13_0152, Sir2A). In words: pfSir2 binders on small-molecule microarrays, primary screen, biochemical, small-molecule microarray, 635 nm fluorescence (AID 1098).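 Further: score merges spot fluorescence intensity with its signal-to-noise ratio.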 To be noted: small-molecule microarray binding, fluorescence 635 nm; higher = more signal.
A short description of experiment [2]: small-molecule microarray binders of probe aDKK1, primary screen, biochemical, biotinylated probe, 635/667 nm fluorescence (AID 1099).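 Further: score merges 667nm spot fluorescence with signal to noise across triplicate slides.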 The following applies: higher = more signal.
Experiment [3] in a line: small-molecule microarray binders of probe aCHRDL2, primary screen, biochemical, biotinylated probe, 635/667 nm fluorescence (AID 1100). To be noted: higher = more signal.
Experiment [4] can be described thus: splicing luciferase reporter signal modulators, primary screen, spliceosome inhibition project, cell-based, HEK293, splice +/- reporter (AID 1101).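 Further: HEK293 cells carrying a splicing-competent luciferase reporter gene; test concentration not given here.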 To be noted: luminescence, 24 h, higher = more signal, called active from +8 up or from −8 down.
For experiment [5], the target named is Fibroblast growth factor 10 (Homo sapiens) (UniProt O15520). As to the kind of experiment: FGF10 binders on small-molecule microarrays, primary screen, biochemical, small-molecule microarray, 635 nm fluorescence (AID 1102). The following applies: FGF10 binding, fluorescence 635 nm, higher = more signal.
The subject of experiment [6] is glycogen synthase kinase-3 (GSK3A per assay name; protocol says GSK3B). As to the kind of experiment: GSK3 binders on small-molecule microarrays, primary screen, biochemical, small-molecule microarray, 635 nm fluorescence, GSK3A (AID 1103). Further: the record names both GSK3A and GSK3B. The following applies: small-molecule microarray binding, fluorescence 635 nm; higher = more signal.
Experiment [7] deals with Epidermal growth factor receptor (Homo sapiens) (UniProt P00533). In words: EGFR binders on small-molecule microarrays, primary screen, biochemical, small-molecule microarray, 635 nm fluorescence (AID 1104).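 Further: score merges 667 nm emission intensity with spot signal to noise over triplicate slides.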 To be noted: EGFR binding, higher = more signal.
Experiment [8] addresses Follistatin-related protein 3 (Homo sapiens) (UniProt O95633). As to the kind of experiment: FSTL3 binders on small-molecule microarrays, primary screen, biochemical, small-molecule microarray, 635 nm fluorescence (AID 1105).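 Further: score merges emission near 667 nm and signal to noise per printed spot across three slides.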 The following applies: FSTL3 binding, higher = more signal.
Experiment [9] concerns the target Dickkopf-related protein 1 (Homo sapiens) (UniProt O94907). In words: DKK1 binders on small-molecule microarrays, primary screen, biochemical, small-molecule microarray, 635 nm fluorescence scan (AID 1106).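 Further: score merges emission near 667 nm with signal to noise over three replicate slides.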 The following applies: DKK1 binding, higher = more signal.
Experiment [10] deals with Inhibin beta A chain (activin A). In words: INHBA (activin A) binders on microarrays, primary screen, biochemical, small-molecule microarray, 635 nm fluorescence scan (AID 1107).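 Further: mouse activin A protein probed at 4.33 µg/mL on printed slides; score merges bound-protein fluorescence near 667 nm with spot signal-to-noise.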 To be noted: small-molecule microarray binding, higher = more signal.
Experiment [11] concerns Human papillomavirus type 1a protein E7 (residues 44-93). As to the kind of experiment: HPV1a E7 fragment binders on microarrays, primary screen, biochemical, small-molecule microarray, residues 44-93, 635 nm fluorescence (AID 1108).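 Further: E7 fragment applied at 1 µg/mL in TBST for 1 h at 4 C; score combines spot fluorescence with its signal to noise ratio.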 The following applies: small-molecule microarray binding, fluorescence 635 nm; higher = more signal.
Experiment [12] can be described thus: modulators of HCV replicon luciferase signal, primary screen, HCV replication inhibitor project, Huh7 cells, luciferase reporter (AID 1109).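 Further: huh7 hepatoma cells harbouring a luciferase neomycin HCV replicon reporter; luciferase luminescence as measure of HCV replicon replication; test concentration not given here.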 The following applies: 48 h, higher = more signal.
Experiment [13] addresses Left-right determination factor 2 (Homo sapiens) (UniProt O00292). In words: LEFTY2 binders on small-molecule microarrays, primary screen, biochemical, small-molecule microarray, 635 nm fluorescence scan (AID 1110). To be noted: LEFTY2 binding, higher = more signal.
The target in experiment [14] is Calmodulin-1 (Homo sapiens) (UniProt P0DP23). As to the kind of experiment: CALM1 binders on microarrays, EGTA buffer, profiling panel, biochemical, small-molecule microarray, Cy5-labelled CALM1 (AID 1111).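 Further: labelled calmodulin applied in Tris saline Tween buffer holding calcium plus EGTA and DTT.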 To be noted: Cy5-CALM1 binding fluorescence, higher = more signal.
For experiment [15] the target is unchanged. In words: calcium-bound CALM1 binders on microarrays, profiling panel, artefact control for SMM control-protein annotation, biochemical, small-molecule microarray, Cy5-labelled CALM1, plus calcium (AID 1112).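 Further: score merges spot fluorescence with signal to noise from triplicate slides.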 To be noted: Cy5-CALM1 binding fluorescence, higher = more signal.
A short description of experiment [16]: small-molecule microarray binders of probe aWnt5a, primary screen, biochemical, biotinylated probe, 635/667 nm fluorescence (AID 1113).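 Further: score merges 667 nm fluorescence intensity with signal-to-noise per printed feature.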 The following applies: higher = more signal.
Experiment [17] is described as follows: small-molecule microarray binders of probe aShh, primary screen, biochemical, biotinylated probe, 635/667 nm fluorescence (AID 1114).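 Further: probe is biotin-labelled aShh protein from a stem cell growth factor screen; measures binding of labelled protein to compounds printed on the slide; score merges feature fluorescence at 667 nm with signal-to-noise.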 To be noted: higher = more signal.
Experiment [18] is described as follows: small-molecule microarray binders of probe aNog, primary screen, biochemical, biotinylated probe, 635/667 nm fluorescence (AID 1115).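 Further: probe is biotinylated aNog protein used at 0.15 µg/mL for 1 h at 4 C; z-score combines 667 nm fluorescence of each spot with its signal to noise.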 The following applies: higher = more signal.
In experiment [19] the target is Torsin-1A-interacting protein 1 (Homo sapiens) (UniProt Q5JTV8). As to the kind of experiment: LAP1 binders from COS7 cell lysate, primary screen, small-molecule microarray, 635/667 nm fluorescence (AID 1116). To be noted: COS7-hLAP1 lysate binding, 635 nm fluorescence, higher = more signal.
The target of experiment [20] is Alpha-bungarotoxin (Bungarus multicinctus) (UniProt P60615). As to the kind of experiment: alpha-bungarotoxin binders on microarray, profiling panel, artefact control for SMM control protein annotation, biochemical, small-molecule microarray, Alexa647 label, 635/667 nm fluorescence (AID 1117). The following applies: alpha-BTX-A647 binding fluorescence, higher = more signal.

Molecules are shown by their SMILES. Several values for one entry are separate records, joined by “and”; a condition that tells them apart may be missing. Identical values can stand only once. Activity calls are given as the source filed them.

Chain of Torsin-1A-interacting protein 1 (Homo sapiens) (Q5JTV8 whole entry, looked up): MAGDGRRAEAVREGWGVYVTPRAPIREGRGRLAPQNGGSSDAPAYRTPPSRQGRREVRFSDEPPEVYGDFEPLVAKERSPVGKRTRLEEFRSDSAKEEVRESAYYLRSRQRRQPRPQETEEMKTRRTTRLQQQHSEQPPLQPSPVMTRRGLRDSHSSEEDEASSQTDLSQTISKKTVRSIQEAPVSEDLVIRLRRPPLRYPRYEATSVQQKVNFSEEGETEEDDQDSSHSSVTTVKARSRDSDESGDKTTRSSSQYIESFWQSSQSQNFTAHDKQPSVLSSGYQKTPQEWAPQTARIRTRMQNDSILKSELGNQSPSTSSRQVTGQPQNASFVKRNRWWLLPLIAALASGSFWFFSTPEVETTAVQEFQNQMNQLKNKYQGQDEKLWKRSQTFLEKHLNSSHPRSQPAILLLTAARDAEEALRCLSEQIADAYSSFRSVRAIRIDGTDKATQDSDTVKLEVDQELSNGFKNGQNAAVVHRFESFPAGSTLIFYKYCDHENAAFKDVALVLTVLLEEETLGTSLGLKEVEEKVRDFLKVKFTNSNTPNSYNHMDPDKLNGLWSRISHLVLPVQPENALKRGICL
Chain of Alpha-bungarotoxin (Bungarus multicinctus) (P60615 whole entry, looked up): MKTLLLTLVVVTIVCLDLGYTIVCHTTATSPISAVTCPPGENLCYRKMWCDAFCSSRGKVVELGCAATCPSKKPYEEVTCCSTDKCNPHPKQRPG
Chain of Epidermal growth factor receptor (Homo sapiens) (P00533 whole entry, looked up): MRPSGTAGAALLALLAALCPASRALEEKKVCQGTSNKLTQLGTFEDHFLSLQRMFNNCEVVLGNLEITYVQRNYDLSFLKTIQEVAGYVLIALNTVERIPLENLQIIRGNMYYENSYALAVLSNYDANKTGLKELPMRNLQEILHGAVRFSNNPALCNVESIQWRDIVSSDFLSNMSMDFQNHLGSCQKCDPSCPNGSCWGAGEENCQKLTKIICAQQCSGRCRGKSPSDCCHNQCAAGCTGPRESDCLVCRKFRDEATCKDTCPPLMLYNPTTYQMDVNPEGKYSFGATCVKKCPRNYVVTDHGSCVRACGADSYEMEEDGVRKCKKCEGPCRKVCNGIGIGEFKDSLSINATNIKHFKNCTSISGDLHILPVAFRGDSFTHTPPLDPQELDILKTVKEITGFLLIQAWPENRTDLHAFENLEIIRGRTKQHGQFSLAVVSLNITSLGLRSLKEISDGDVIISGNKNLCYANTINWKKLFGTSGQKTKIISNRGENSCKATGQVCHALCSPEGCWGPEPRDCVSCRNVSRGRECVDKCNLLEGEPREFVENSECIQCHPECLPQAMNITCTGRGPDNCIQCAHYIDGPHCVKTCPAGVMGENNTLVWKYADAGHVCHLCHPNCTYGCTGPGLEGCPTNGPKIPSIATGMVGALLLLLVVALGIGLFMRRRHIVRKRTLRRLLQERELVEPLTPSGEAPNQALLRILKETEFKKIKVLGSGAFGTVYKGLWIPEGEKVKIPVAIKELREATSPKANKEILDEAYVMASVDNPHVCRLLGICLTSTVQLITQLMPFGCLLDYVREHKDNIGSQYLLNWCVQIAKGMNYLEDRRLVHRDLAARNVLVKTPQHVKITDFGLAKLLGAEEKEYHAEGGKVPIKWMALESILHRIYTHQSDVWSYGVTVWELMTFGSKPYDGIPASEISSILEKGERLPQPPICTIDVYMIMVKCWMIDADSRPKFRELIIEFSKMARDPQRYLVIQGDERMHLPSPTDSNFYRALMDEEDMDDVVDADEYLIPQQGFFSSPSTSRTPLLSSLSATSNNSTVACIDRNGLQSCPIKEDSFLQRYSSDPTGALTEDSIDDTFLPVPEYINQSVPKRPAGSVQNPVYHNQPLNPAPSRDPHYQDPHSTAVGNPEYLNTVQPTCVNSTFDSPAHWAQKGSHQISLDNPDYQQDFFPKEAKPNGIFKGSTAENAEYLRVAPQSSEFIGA
Chain of Dickkopf-related protein 1 (Homo sapiens) (O94907 whole entry, looked up): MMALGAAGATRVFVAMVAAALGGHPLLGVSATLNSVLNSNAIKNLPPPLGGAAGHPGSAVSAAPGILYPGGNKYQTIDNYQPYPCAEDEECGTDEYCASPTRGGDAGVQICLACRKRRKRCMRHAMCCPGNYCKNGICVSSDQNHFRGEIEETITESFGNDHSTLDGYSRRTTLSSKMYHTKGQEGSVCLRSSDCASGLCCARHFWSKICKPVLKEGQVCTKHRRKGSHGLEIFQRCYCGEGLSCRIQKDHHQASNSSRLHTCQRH
Chain of Fibroblast growth factor 10 (Homo sapiens) (O15520 whole entry, looked up): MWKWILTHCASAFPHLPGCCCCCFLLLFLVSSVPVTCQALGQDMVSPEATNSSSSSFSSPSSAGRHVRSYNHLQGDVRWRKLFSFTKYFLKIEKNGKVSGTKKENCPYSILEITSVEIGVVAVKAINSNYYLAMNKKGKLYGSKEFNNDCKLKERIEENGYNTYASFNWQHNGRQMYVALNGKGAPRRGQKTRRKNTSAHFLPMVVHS
Chain of Left-right determination factor 2 (Homo sapiens) (O00292 whole entry, looked up): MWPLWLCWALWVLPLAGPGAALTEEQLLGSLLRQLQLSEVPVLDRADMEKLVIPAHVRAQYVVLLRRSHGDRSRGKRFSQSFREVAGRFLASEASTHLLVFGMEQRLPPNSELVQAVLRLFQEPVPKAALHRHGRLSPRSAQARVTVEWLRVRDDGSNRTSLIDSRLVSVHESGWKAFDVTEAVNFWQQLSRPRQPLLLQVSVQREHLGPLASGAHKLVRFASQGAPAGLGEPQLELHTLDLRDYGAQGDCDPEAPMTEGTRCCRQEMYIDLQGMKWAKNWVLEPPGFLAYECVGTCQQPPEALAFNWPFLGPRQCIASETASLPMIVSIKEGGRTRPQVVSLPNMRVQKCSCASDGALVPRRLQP
Chain of Follistatin-related protein 3 (Homo sapiens) (O95633 whole entry, looked up): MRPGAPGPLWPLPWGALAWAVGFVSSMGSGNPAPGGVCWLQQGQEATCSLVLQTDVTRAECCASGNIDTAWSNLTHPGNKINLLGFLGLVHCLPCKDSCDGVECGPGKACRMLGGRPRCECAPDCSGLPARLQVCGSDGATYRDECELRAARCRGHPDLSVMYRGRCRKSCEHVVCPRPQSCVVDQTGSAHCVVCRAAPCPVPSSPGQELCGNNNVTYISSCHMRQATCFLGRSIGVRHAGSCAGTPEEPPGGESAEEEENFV

Turning to `CC(C)[Si]1(C(C)C)OCc2cc(CCCc3cc4c(c(CCc5ccccc5)n3)[Si](C(C)C)(C(C)C)OC4)nc(CCc3ccccc3)c21`, the composite z-score in [1] is -1.24 and 0.202; in experiment [2], -0.181 and -0.246; in experiment [3], 0.057 and -0.55; in experiment [5], -0.0405 and 0.57; in experiment [6], -0.0221 and 0.559; in experiment [7], 0.327 and 0.456. The composite z-score is -0.291 and 0.745 in experiment [8]; -0.106 and 0.458 in experiment [9]; 0.557 and 0.0127 in experiment [10]; 0.206 and 0.469 in [11]; 0.0155 and 0.497 in experiment [13]; -0.372 and -0.238 in [14]. The composite z-score is 0.797 and -0.487 in [15]; -0.152 and -0.148 in [16]; -0.27 and 0.0141 in experiment [17]; -0.139 and -0.0168 in [18]; -0.421 and 0.248 in experiment [19]; -1.36 and 0.0493 in [20]. The z-score in experiment [4] was -1.52 (inactive) and 0.459 (inactive); in experiment [12], -1.17 and -0.347.
Turning to `CCN1C(=O)[C@H]2[C@H]3[C@H](O)[C@H](O)CC(=NNC(=O)OCc4ccc(OC)cc4)[C@H]3CC[C@H]2C1=O`, the composite z-score in [1] is 0.182; in experiment [2], 1.55; in [3] it was 1.27; in experiment [5] it was 0.178; in experiment [6], -0.152; in experiment [7], -0.698. For the same compound, the composite z-score in [8] is 0.0229; in experiment [9], -0.819; in experiment [10], 0.0193; in [11] it was -0.432; in [13], 0.261; in experiment [14], -0.222. Besides, the composite z-score turned out to be 0.161 in experiment [15]; 0.0597 in experiment [16]; 0.0611 in experiment [17]; 0.664 in experiment [18]; 0.537 in [19]; 0.379 in experiment [20]. Besides, the z-score in experiment [4] is -0.324 (inactive); in [12] it was 0.182.
Regarding `C=CCN(C(=O)C1N(CCCCCCO)C(=O)C2C(C(=O)O)C3C=CC21O3)c1ccc(OC)cc1` (stereo not given), the composite z-score in [1] was 1.04 and -1.32; in experiment [2], 0.0787 and 0.332; in experiment [3], 1.27 and 1.18; in experiment [5], -0.791 and -1.26; in experiment [6], -0.329 and -0.852; in experiment [7], -2.79 and -2.32. For the same compound, the composite z-score in [8] was -2.58 and -1.84; in experiment [9], -2.84 and -2.35; in experiment [10], -1.71 and -1.78; in [11], -0.862 and -1.21; in experiment [13], -3.9 and -3.75; in experiment [14], -0.0411 and -1.13. Besides, the composite z-score in experiment [15] was 0.734 and 0.0742; in [16], -0.224 and -0.124; in experiment [17] it was -0.0011 and 0.551; in experiment [18] it was 0.692 and 0.838; in experiment [19], 2.83 and 1.74; in experiment [20], -2.05 and -1.37. For the same compound, the z-score was -1.67 (inactive) and -0.118 (inactive) in experiment [4]; -0.67 and -0.824 in experiment [12].
Consider `COC(=O)CC=C[C@@H](C)[C@@H](CO)NS(=O)(=O)c1ccc(C)cc1`, for which the composite z-score in experiment [1] was 0.266 and 0.348; in experiment [2], -0.393 and -0.371; in experiment [3], -0.591 and -0.895; in [5], 0.394 and 0.774; in [6] it was 0.635 and 0.827; in experiment [7], 0.667 and 0.395. Besides, the composite z-score in experiment [8] was 0.505 and 1.3; in [9], 0.998 and 0.71; in experiment [10], 0.0232 and -0.0806; in [11], -0.314 and 0.755; in [13] it was 0.632 and 0.966; in experiment [14] it was -0.442 and -0.343. Further, the composite z-score is -1.01 and -0.837 in [15]; -0.0405 and -0.0994 in [16]; -0.522 and 0.111 in [17]; -0.0503 and 0.0287 in experiment [18]; -0.145 and 0.808 in experiment [19]; -0.309 and 0.0211 in experiment [20]. Besides, the z-score is 0.538 (inactive) and -0.445 (inactive) in experiment [4]; -0.465 and -0.0825 in experiment [12].
Take `C=CCN(Cc1ccccc1)C(=O)C(c1cccs1)N(C(=O)/C=C\C(=O)O)c1ccc(CCO)cc1` (stereo not given): the composite z-score in experiment [1] is -0.14 and -0.0434; in experiment [2], -0.141 and -0.17; in [3], 0.98 and 0.85; in [5], -1.22 and -2.14; in experiment [6], -1.23 and -1.61; in experiment [7], -1.96 and -1.68. In addition, the composite z-score in [8] is -1.91 and -1.88; in [9], -2.15 and -2.42; in experiment [10], -1.76 and -3.2; in [11], -0.325 and -0.505; in experiment [13], -2.74 and -3.22; in [14], -0.729 and -1. Moreover, the composite z-score was 0.204 and -0.257 in [15]; -0.243 and -0.252 in experiment [16]; -0.221 and -0.138 in experiment [17]; -0.4 and -0.118 in experiment [18]; -0.648 and -0.326 in experiment [19]; -1.7 and -1.25 in experiment [20]. The z-score in experiment [4] was 0.203 (inactive) and 0.258 (inactive); in [12], 0.0048 and 0.875.
As for `CCOC(=O)[C@H](Cc1ccccc1)NC(=O)CCC1CC(OC(=O)NCc2cccc3ccccc23)CC2(CCCC(COC(=O)NCCCN3CCCC3=O)O2)O1` (stereo not given in full), the composite z-score is 0.513 in experiment [1]; -0.104 in experiment [2]; -0.517 in [3]; 0.447 in [5]; 0.901 in [6]; 0.405 in experiment [7]. Moreover, the composite z-score in [8] was 0.804; in experiment [9] it was 0.866; in experiment [10] it was -0.0698; in [11], 1.28; in [13], 0.752; in [14], 0.394. In addition, the composite z-score in experiment [15] is -0.267; in experiment [16], -0.2; in experiment [17], -0.279; in experiment [18], -0.17; in experiment [19] it was 0.403; in experiment [20], 0.552. The results for the z-score in experiment [4] and in [12] were -1.09 (inactive) and -0.963, respectively.

The values are drawn from PubChem BioAssay.
